Screening data from PubChem.
Sampled rows, rich in hits. Any-hit rate of the full collection: about 2.4%.
M1 PAM parental: counter-screen for M1 PAMs: effect in parental CHO-K1 cells | ATP EC20, Fluo-8 calcium fluorescence; 0% at ATP EC20, 100% at ATP max | activation, % at 3 µM | 360,000 compounds, 0.02% hits;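 active = activation above the run cutoff, the mean activation of all test compounds plus 3 SD, cut at about 40% in these data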;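 note: peak over basal fluorescence ratio in a 140 s read after ATP addition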
CHRM1 PAM: potentiates human M1 receptor response to acetylcholine; 360,000 compounds, 0.088% hits; P11229; CHO-K1 hM1, Fluo-8 calcium fluorescence, ACh EC20; 0% = ACh EC20, 100% = maximal ACh; activation, % at 3 µM; AID 588819; in the data active = activation above about 19%, passing the limit was not always enough
Target sequence (P11229 whole entry, looked up): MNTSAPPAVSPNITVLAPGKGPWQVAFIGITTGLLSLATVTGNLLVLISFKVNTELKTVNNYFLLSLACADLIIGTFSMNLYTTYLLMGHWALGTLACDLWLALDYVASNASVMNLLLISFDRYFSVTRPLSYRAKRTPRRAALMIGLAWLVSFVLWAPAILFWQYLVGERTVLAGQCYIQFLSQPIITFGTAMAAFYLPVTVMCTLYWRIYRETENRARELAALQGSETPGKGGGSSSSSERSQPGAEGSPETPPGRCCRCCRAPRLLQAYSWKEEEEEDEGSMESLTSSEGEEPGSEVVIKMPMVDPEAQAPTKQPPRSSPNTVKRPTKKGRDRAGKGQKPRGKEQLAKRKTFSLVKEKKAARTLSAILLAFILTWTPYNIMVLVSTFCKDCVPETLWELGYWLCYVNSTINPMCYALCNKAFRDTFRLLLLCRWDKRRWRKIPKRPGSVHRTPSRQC
CHRM1 agonist: agonists of human M1 muscarinic receptor; P11229; CHO-K1 hM1, Fluo-8 calcium fluorescence, agonist mode; 0% DMSO, 100% acetylcholine EC100; activation, % at 3 µM; 360,000 compounds, 0.33% hits; AID 588814;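 active = activation above the run's mean compound activation plus 3 SD, cut at about 16% in these data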;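 note: peak over basal fluorescence ratio within a 140 s kinetic read after compound addition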
CHO-K1 Ca antag: counter-screen for M1 antagonists: effect in parental CHO-K1 cells | AID 602250 | inhibition, % at 3 µM | 360,000 compounds, 0.6% hits | ATP-induced calcium, Fluo-8 fluorescence;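 active = inhibition above a per-plate cutoff, the plate's mean sample inhibition plus 3 SD, cut at about 24% in these data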;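 note: 0% = DMSO plus EC80 ATP and 100% = DMSO alone without ATP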
M1 ag parental: M1 agonist counterscreen hit in parental CHO-K1 cells | Fluo-8 calcium fluorescence; scaled to maximal ATP response, vehicle zero | 360,000 compounds, 0.48% hits | activation, % at 3 µM; in the data active = activation above about 15%;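 note: untransfected CHO-K1 host cells lacking M1 receptor as counterscreen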
CHRM1 antagonist: human CHRM1 antagonism. AID 588852. CHO-K1 hM1, Fluo-8 calcium fluorescence, ACh EC80 antagonist. P11229. inhibition, % at 3 µM. 360,000 compounds, 1.3% hits;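 active = percent inhibition above its own plate's cutoff, namely the mean of that plate's compound wells plus 3 SD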;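 note: peak over basal fluorescence ratio during 140 s after agonist addition; 0% = ACh EC80 plus DMSO and 100% = DMSO alone without agonist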
* = called active by the depositor; · = not tested or not shown.

SMILES | M1 PAM parental | CHRM1 PAM | CHRM1 agonist | CHO-K1 Ca antag | M1 ag parental | CHRM1 antagonist
O=C(NCC(c1ccco1)N1CCCC1)c1ccc(S(=O)(=O)Nc2ccccc2F)cc1 (configuration not stated) | -4 | -25 | -7 | 0 | 3 | 66*
Cc1ccccc1-c1cc2c(nn1)-c1ccccc1C2=O | -7 | 3 | 3 | 25* | 0 | -23
CCN1CCN(c2c(Cl)cccc2NC(=O)c2ccc([N+](=O)[O-])o2)CC1 | 22 | -22 | -7 | -13 | 1 | 43*
CCn1c(COc2cccc(C)c2C)nnc1SCC(=O)Nc1cc(C)on1 | 7 | 12 | -5 | 2 | 18* | -1
O=C(CCC(=O)N1CCOc2ccc(Cl)cc21)N1CCN(c2ccccn2)CC1 | 0 | 9 | -7 | 4 | 1 | -4
COc1ccc(C(Cl)=C(C=O)c2ccc(OC)c(OC)c2)cc1OC | 13 | 20 | 18* | -2 | 0 | -1
CCN(CC)CCN(C(=O)c1ccc([N+](=O)[O-])cc1)c1nc2ccc(OC)cc2s1 | 17 | 8 | -6 | -19 | 0 | -12
O=C(CCCCCN1C(=O)CCC1=O)Nc1ccc(Cl)c(C(F)(F)F)c1 | 11 | -13 | 0 | -32 | 17* | 11
CCN(CC)CCCNC(=O)C1CCC(CNS(=O)(=O)c2ccc(Cl)cc2)CC1 (configuration not stated) | 7 | 0 | -6 | -9 | 3 | -6
COc1ccc(C(=O)Nc2ccccc2C(=O)NCc2ccco2)cc1OC | 16 | -12 | 1 | 3 | 4 | 20*
Cc1oc(-c2ccc(Cl)cc2)nc1CN1CCCC(C(=O)NC2CC2)C1 (configuration not stated) | 9 | -1 | -6 | -11 | 1 | -2
CCC(=O)c1ccc2c(c1)N(CCCN(C)C)c1ccccc1S2 | 6 | -25 | -5 | -1 | 1 | 94*
Cc1cc([N+](=O)[O-])nn1CC(=O)N/N=C/c1ccc(O)cc1O | -4 | 4 | -5 | -2 | 0 | 0
CCCCc1nc2cc(C(=O)NCc3nccn3CC)ccc2o1 | 17 | -24 | -6 | -12 | 0 | 87*
CCc1nc2ccc(C(=O)NCCOc3ccc(OC)cc3)cn2c1N(C)CCCc1ccccc1 | 9 | -18 | -7 | -1 | 0 | 35*
CCc1nc2ccc(C(=O)N3CCCCC3)cn2c1N(C)CCCc1ccccc1 | 5 | -25 | -8 | -8 | 1 | 69*
O=C(Nc1cccc(S(=O)(=O)N2CCCC2)c1)c1cccc(S(=O)(=O)N2CCOCC2)c1 | -5 | -19 | -8 | 1 | 3 | 29*
c1ccc(Oc2cccc(OCCCn3cncn3)c2)cc1 | 6 | 21* | 6 | 8 | 0 | -26
CCC1CN(C(=O)N2CCC(C(=O)Nc3ccccc3F)CC2)c2ccccc2O1 (configuration not stated) | 13 | 4 | 0 | -13 | 6 | -2
C[C@@]12C(=O)Nc3cc(Cl)ccc3C(=O)N1[C@H]1c3cc(Cl)ccc3OC[C@@H]1[C@@H]2c1ccccc1 | 9 | -1 | -5 | -11 | 0 | -4
Cc1ccc(OCC(=O)Nc2nnc(C3CCCO3)s2)c(Br)c1 (configuration not stated) | -15 | -15 | -5 | 6 | -1 | 37*
c1ccc(-c2ccccc2OCCCCN2CCCCCC2)cc1 | 15 | -26 | -9 | -2 | 4 | 35*
CC(C)c1nnc(SCC(=O)NCc2ccco2)n1C | -9 | 9 | 1 | 30* | 0 | -3
CCCCCNCc1cccc(Br)c1 | 17 | -4 | 0 | -16 | 4 | 8
CCN1C(=O)/C(=C/c2ccc(N3CCCC3)cc2)NC1=S | -5 | -25 | 57* | 49* | 57* | 56*
SMILES | M1 PAM parental | CHRM1 PAM | CHRM1 agonist | CHO-K1 Ca antag | M1 ag parental | CHRM1 antagonist
COc1ccc(-c2ccc(C(=O)N3CCOCC3)c3occc23)c(C)c1 | -12 | -13 | 2 | -2 | 6 | 19
CC1(C(=O)NCc2ccccc2)CCC(=O)N1CCOc1ccccc1 (configuration not stated) | -8 | -4 | -5 | 27* | 0 | 13
COc1ccc(C(=O)NNC(=O)C2CCN(S(=O)(=O)c3ccc(C)cc3)CC2)cc1 | 11 | 6 | -10 | -14 | -1 | 1
Cc1c(NC(=O)C(C)OC(=O)Cc2ccc(F)cc2)c(=O)n(-c2ccccc2)n1C (configuration not stated) | -17 | -14 | -1 | 25* | 0 | 38*
CCc1nc2ccc(C(=O)N3CCCC(C(N)=O)C3)cn2c1N(CCC(C)C)CCN(C)C (configuration not stated) | 15 | 7 | -3 | 10 | 1 | -8
O=C(C[n+]1cc(-c2ccc(Cl)cc2)n2c1CCC2)N1c2ccccc2Sc2ccccc21 | -3 | -26 | -8 | 4 | 0 | 97*
O=c1c(Br)ccc(Br)cc1Br | 12 | 6 | -5 | 8 | -1 | -4
CCOc1ccc(NC(=S)N(CCCN2CCCC2)Cc2cccn2Cc2ccc(Cl)cc2)cc1 | 6 | 5 | -5 | -3 | 1 | -4
COc1ccc(CN2CCc3ccccc3C2)cc1Br | 13 | -7 | -9 | -6 | 1 | 0
CC(NC(=O)COC(=O)Cc1ccsc1)c1ccccc1 (configuration not stated) | 16 | 11 | -5 | 2 | 18* | -10
COc1ccccc1NS(=O)(=O)c1cccc(C(=O)NCC(c2ccco2)N(C)C)c1 (configuration not stated) | 16 | -6 | -6 | -1 | 2 | 5
COc1cccc2c1OCC/C2=N\NC(=O)C(C)Oc1ccc([N+](=O)[O-])cc1 (configuration not stated) | -11 | -7 | -5 | 6 | 0 | 1
CCOc1ccc(Br)cc1S(=O)(=O)NCC(c1ccc(OC)cc1)N1CCOCC1 (configuration not stated) | 11 | 13 | -5 | -15 | 1 | -14
COc1ccc(-c2csc(N(CCCN3CCOCC3)C(=O)c3ccco3)n2)cc1 | -4 | -9 | -3 | 6 | 3 | 42*
COCC1CCCC1OS(N)(=O)=O (configuration not stated) | -19 | 6 | -2 | -7 | 0 | 1
CC1(C(=O)NCc2cccs2)Cc2c(-c3ccccc3)ccnc2O1 (configuration not stated) | 1 | 3 | -4 | 3 | 0 | -12
COc1ccc(C2(CNC(=O)c3ccccc3[N+](=O)[O-])CCOCC2)cc1 | 9 | 5 | -10 | -8 | 0 | -5
CCCCC(O)(CCN1CCOCC1)c1ccc(Cl)cc1 (configuration not stated) | 10 | -21 | -8 | -10 | 0 | 87*
